Bioassay records (PubChem)
Only some compounds are listed: those with a hit (about 2.7% of all), similar ones and a draw of the others.
rCAG RNA binder: r(CAG) repeat RNA binding | inhibition, % at 3 µM | hit rate 1.3% among 370,000 | AID 651821 | TO-PRO-1 dye displacement fluorescence;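 active = inhibition above the plate cutoff, the mean of all test compounds on that plate plus 3 SD, cut at about 35% in these data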;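 note: higher means more dye released from RNA so lower well fluorescence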
MsrA inh: inhibitors of bovine MsrA; hit rate 0.75% among 360,000; inhibition, % at 15.5 µM; purified bovine MsrA, absorbance read-out; in the data active = inhibition above about 4.5%
bovine MsrA act: activators of bovine methionine sulfoxide reductase A; purified bovine MsrA, absorbance read-out; activation, % at 10.6 µM; hit rate 0.3% among 360,000; AID 602163; in the data active = activation above about 7.5%
NadD block: NadD (S. aureus) enzyme inhibition. inhibition, % at 20 µM. hit rate 0.78% among 360,000. purified NadD enzyme, colorimetric absorbance read-out; in the data active = inhibition above about 26%
rCAG binder conf: r(CAG) RNA repeat binding, confirmation; shares compounds with rCAG RNA binder; TO-PRO-1 dye displacement fluorescence; inhibition, % at 3 µM; hit rate 70% among 4,300;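 active = inhibition above a per-plate cutoff, the mean inhibition of sample wells plus 3 SD, cut at about 35% in these data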;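 note: loss of TO-PRO-1 fluorescence as compound displaces dye from 1x1 AA loop RNA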
DNA CAG counter: DNA CAG dye complex inhibition counter-screen | hit rate 94% among 4,300 | inhibition, % at 3 µM | d(CAG) DNA oligo TO-PRO-1 dye displacement, fluorescence | AID 652068 | shares compounds with rCAG RNA binder;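 active = inhibition above its plate's cutoff, the mean test-well inhibition plus 3 SD, cut at about 4.8% in these data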;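 note: hits displace the dye from DNA and so lower well fluorescence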
Large screens that a line does not name were inactive (follow-up assays come after a bar, where shown); ! = a repeat was not active.

CC(C)NC(=O)N(C)C[C@@H]1Oc2cc(Br)ccc2S(=O)(=O)N([C@@H](C)CO)C[C@H]1C	none
CCC(C)[C@H](NC(=O)Nc1ccc(C)cc1C)C(=O)O (stereo partly specified)	rCAG RNA binder 64.0 | rCAG binder conf inactive | DNA CAG counter inactive
COc1cc(C(c2c(C(=O)O)[nH]c3ccccc23)c2c(C(=O)O)[nH]c3ccccc23)ccc1OCc1ccccc1	rCAG RNA binder 94.1 | rCAG binder conf 89.8 | DNA CAG counter 67.7
O=C(O)COc1c(-c2ccco2)oc2ccccc2c1=O	none
O=C(COC(=O)CCSc1ccccc1)Nc1ccccc1	none
Cc1ccc(S(=O)(=O)N2CC(C(=O)O)=CC[C@H]2c2ccc(Cl)cc2)cc1	rCAG RNA binder 37.2 | rCAG binder conf inactive | DNA CAG counter inactive
CCCS(=O)(=O)NC(=O)C1(C)CCCN(C(=O)c2cncc(Br)c2)C1 (stereo unspecified)	none (no result: rCAG RNA binder, MsrA inh)
COc1ccc(CNC(=O)[C@@H](Cc2ccccc2)NC(=O)CC[C@H]2O[C@@H](n3ccc(=O)[nH]c3=O)[C@H](O)[C@@H]2O)cc1	none
COc1ccc(-n2ncc3c2CC(C)(C)CC3NC(=O)C2CCN(C(C)=O)CC2)cc1 (stereo unspecified)	none
Cc1ccc2sc(NNC(=O)C3=COCCO3)nc2c1C	rCAG RNA binder 51.0 | rCAG binder conf inactive | DNA CAG counter 5.8
COc1ccccc1CNC(=O)C1CCC(=O)N1C(C)C (stereo unspecified)	none
Cc1ccc(-c2csc(NC(=O)c3ccccc3Cl)c2C(=O)O)cc1	rCAG RNA binder 46.0 | rCAG binder conf inactive | DNA CAG counter 7.5
O=C(NC(Cc1ccccc1)C(=O)O)/C(=C/c1ccc([N+](=O)[O-])cc1)NC(=O)c1ccccc1 (stereo unspecified)	none
CCN(CC)N=Nc1ccc(S(=O)(=O)Nc2nc(C)cc(C)n2)cc1	rCAG RNA binder 42.8! | rCAG binder conf inactive | DNA CAG counter inactive
O=C(Nc1ccc(F)cc1)C(CCc1ccccc1)N1CCN(c2cccc(C(F)(F)F)n2)CC1 (stereo unspecified)	none (no result: bovine MsrA act, NadD block)
COc1cc(/C=C/C(=O)O)cc(S(=O)(=O)Nc2cc(Cl)c(Cl)cc2Cl)c1OC	rCAG RNA binder 64.8 | rCAG binder conf 36.6 | DNA CAG counter 7.4
Cc1cc(C)cc(NS(=O)(=O)c2ccc(NC(=O)C3CCCCC3C(=O)O)cc2)c1 (stereo unspecified)	rCAG RNA binder 35.7 | rCAG binder conf inactive | DNA CAG counter 4.8
CCOc1ccc(N2C(=O)C3ON(c4ccccc4)C(c4ccco4)C3C2=O)cc1 (stereo unspecified)	none
O=C(Nc1ccc(S(=O)(=O)O)cc1)c1ccc2c(c1)S(=O)(=O)c1ccccc1C2=O	rCAG RNA binder 40.1 | rCAG binder conf inactive | DNA CAG counter inactive
COc1ccc(CNC(=O)C2Cc3cc(S(=O)(=O)N4CCCC4)ccc3N2C(C)=O)c(OC)c1 (stereo unspecified)	none
Cc1ccc(S(=O)(=O)N2CCOCC2)cc1C(=O)Nc1cc(S(=O)(=O)N2CCCCC2)ccc1O	none
C/C(=N\Nc1cccc(C(=O)O)c1)c1ccc(Cl)s1	rCAG RNA binder 42 | rCAG binder conf inactive | DNA CAG counter inactive
CC1=NN2C(=N)/C(=C\c3ccc(SCc4ccccc4)o3)C(=O)N=C2S1	none
COc1ccc(/C=N/Nc2nc(-c3cccnc3)nc3ccccc23)cc1OC	none
CCOC(=O)N1CCN(C(=O)C(CC)c2ccccc2)CC1 (stereo unspecified)	rCAG RNA binder 39 | rCAG binder conf inactive | DNA CAG counter inactive
N#C/C(=C\c1ccccc1)C(=O)NNS(=O)(=O)c1cccc([N+](=O)[O-])c1	rCAG RNA binder 36.5 | rCAG binder conf inactive | DNA CAG counter inactive
COCCNC(=O)C1CCCN(S(=O)(=O)c2ccc3c(c2)CC(C)N3C(=O)C2CC2)C1 (stereo unspecified)	none
CCOc1cc(C=NN2CCN(Cc3ccc(C)cc3)CC2)ccc1O	none (no result: MsrA inh, bovine MsrA act, NadD block)
CCOC(=O)Cc1csc(NC(=O)CN2CCOCC2)n1	none
CCc1cc2ccccc2nc1SCC(=O)Nc1cc(OC)c(OC)cc1C(=O)O	rCAG RNA binder 52.8 | rCAG binder conf 45.3 | DNA CAG counter 12.8
COc1cc(/C=C2/C(=O)NN(c3cccc(F)c3)C2=O)ccc1OC(=O)c1ccco1	rCAG RNA binder 45.7 | rCAG binder conf 81.7 | DNA CAG counter 44.5
O=C(O)c1[nH]c2ccccc2c1C(c1cc(Cl)cc([N+](=O)[O-])c1O)c1c(C(=O)O)[nH]c2ccccc12	rCAG RNA binder 91.6 | rCAG binder conf 73.4 | DNA CAG counter 37.3
